Laboratory results published in PubChem BioAssay.
Calls of active or inactive are those of the source. Unless noted, the rule behind the calls is not given here.

Legend:
[1] = test system: Wnt5a (protein binding on small-molecule microarray); assay: Wnt5a binders on small-molecule microarray, primary screen, biophysical, 635/667 nm fluorescence (AID 1142); conditions: 635 nm fluorescence, higher = more signal;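 note: fluorescence read at 667 nm with signal to noise per printed feature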
[2] = cell viability in Huh7 cells, primary screen, cytotoxicity control for HCV replication inhibitor project, CellTiter-Glo luminescence, basal, 48 h (AID 1143); conditions: Huh7 HCV replicon, higher = more signal, called active from +8 up or from −8 down;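 note: Huh7 hepatoma cells carrying a hepatitis C replication reporter with no stimulus; test concentration not given here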
[3] = P. aeruginosa biofilm formation inhibitors, primary screen, PAO1 strain, BacTiter-Glo luminescence, LB-PBS (AID 1144); conditions: 12 h, higher = more signal
[4] = CREB reporter modulators without forskolin, primary screen, cell-based, PC12, CRE-LacZ reporter, unstimulated (AID 1145); conditions: no forskolin, luminescence, 4.5 h, higher = more signal, called active from +8 up or from −8 down
[5] = CREB reporter modulators under forskolin, primary screen, cell-based, PC12, CRE-LacZ reporter, forskolin-stimulated (AID 1146); conditions: luminescence, 4.5 h, higher = more signal, called active from +8 up or from −8 down;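 note: PC12 cells with 6xCRE LacZ reporter stimulated by forskolin 10 µM; beta-galactosidase reporter signal reflecting CREB driven transcription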
[6] = target: Streptavidin (Streptomyces avidinii) (UniProt P22629); assay: streptavidin binders on small-molecule microarray, primary screen, artefact control for SMM compound annotation, biophysical, 635/667 nm fluorescence (AID 1147); conditions: streptavidin binding, higher = more signal;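 note: signal reflects streptavidin binding to arrayed compounds as a control protein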
[7] = small-molecule binders of probe aInhba, primary screen, biochemical, small-molecule microarray, 635/667 nm fluorescence (AID 1148); conditions: higher = more signal;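 note: score merges 667nm spot fluorescence with signal-to-noise for antibody binding to printed compounds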
[8] = target: Torsin-1A (Homo sapiens) (UniProt O14656); assay: torsin A binders from cell lysate, primary screen, small-molecule microarray, wild-type, 635/667 nm (AID 1149); conditions: COS7 hTOR1A-WT lysate, 635 nm fluorescence, higher = more signal
[9] = target: Torsin-1A (Homo sapiens) (UniProt O14656); assay: small-molecule binders of mutant TOR1A in lysate, primary screen, cell lysate, small-molecule microarray, COS7 lysate, 635/667 nm fluorescence (AID 1150); conditions: COS7 hTOR1A mutant lysate, 635 nm fluorescence, higher = more signal;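 note: score pools 667 nm emission and signal to noise measuring lysate protein binding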
[10] = test system: Sonic hedgehog protein (Shh); assay: small-molecule binders of Shh protein, primary screen, biochemical, small-molecule microarray, 635/667 nm fluorescence (AID 1151); conditions: small-molecule microarray binding, 635 nm fluorescence; higher = more signal;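 note: Shh protein binding to compounds spotted on small-molecule microarray slides; score combines spot fluorescence intensity with signal-to-noise across triplicate slides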
[11] = E. coli DRC41 culture turbidity changes, primary screen, E. coli filamentation inducer project, strain DRC41, OD650, 48 h (AID 1152);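 note: E. coli MC1000 strain DRC41 lacking acrAB efflux pump and sulA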; conditions: E. coli DRC41 (acrAB sulA), higher = more signal, called active from +8 up or from −8 down
[12] = small-molecule binders of probe aLefty1, primary screen, biochemical, small-molecule microarray, 635/667 nm fluorescence (AID 1153); conditions: higher = more signal;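 note: score merges spot fluorescence with signal-to-noise ratio from the scanned slide images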
[13] = PSAC antagonists in infected red cells, primary screen, cell-based, P. falciparum Indochina, OD700, 1 h (AID 1154); conditions: P. falciparum Indochina infected RBC osmotic lysis, higher = more signal, called active from +8 up or from −8 down
[14] = PSAC antagonists in infected red cells, primary screen, cell-based, P. falciparum Indochina, OD700, 2 h (AID 1155);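 note: lysis reports solute entry through the parasite surface anion channel PSAC; channel blockers reduce lysis of infected cells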; conditions: P. falciparum Indochina infected erythrocytes, osmotic lysis OD700; higher = more signal, called active from +8 up or from −8 down
[15] = osmotic lysis modulators in infected erythrocytes, primary screen, PSAC antagonist project, cell-based, P. falciparum Indochina, OD700, 3 h (AID 1156); conditions: higher = more signal, called active from +8 up or from −8 down
[16] = PSAC antagonists in infected red cells, primary screen, cell-based, P. falciparum Indochina, OD700, 18 h (AID 1157); conditions: P. falciparum Indochina infected erythrocytes, osmotic lysis OD700, 18 h; higher = more signal, called active from +8 up or from −8 down
[17] = modulators of S6 phosphorylation in cells, primary screen, cell-based, A549, cytoblot, luminescence, serum-stimulated (AID 1158); conditions: A549 phospho-S6 cytoblot, 5 h, higher = more signal;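 note: serum-stimulated A549 lung adenocarcinoma cells; signal is phosphorylated S6 detected by cytoblot immunostaining with HRP secondary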
[18] = target: NADPH oxidase 2 (Homo sapiens) (UniProt P04839); assay: NOX2-dependent H2O2 signal modulators, primary screen, NOX inhibitor project, cell-based, HEK293-NOX2, PMA-stimulated, Amplex Red fluorescence (AID 1159); conditions: 45 min, higher = more signal, called active from +8 up or from −8 down; note: test concentration not given here
[19] = target: NADPH oxidase 4 (Homo sapiens) (UniProt Q9NPH5); assay: NOX4-dependent H2O2 signal modulators, primary screen, NOX inhibitor project, cell-based, HEK293-NOX4, tetracycline-induced, Amplex Red fluorescence (AID 1160); conditions: 45 min, higher = more signal, called active from +8 up or from −8 down
[20] = target: NADPH oxidase 5 (Homo sapiens) (UniProt Q96PH1); assay: NOX5-dependent H2O2 signal modulators, primary screen, NOX inhibitor project, cell-based, HEK293-NOX5, Amplex Red fluorescence (AID 1161); conditions: HEK293-NOX5, ionomycin, 45 min, higher = more signal
Chain of NADPH oxidase 5 (Homo sapiens) (Q96PH1 whole entry, looked up): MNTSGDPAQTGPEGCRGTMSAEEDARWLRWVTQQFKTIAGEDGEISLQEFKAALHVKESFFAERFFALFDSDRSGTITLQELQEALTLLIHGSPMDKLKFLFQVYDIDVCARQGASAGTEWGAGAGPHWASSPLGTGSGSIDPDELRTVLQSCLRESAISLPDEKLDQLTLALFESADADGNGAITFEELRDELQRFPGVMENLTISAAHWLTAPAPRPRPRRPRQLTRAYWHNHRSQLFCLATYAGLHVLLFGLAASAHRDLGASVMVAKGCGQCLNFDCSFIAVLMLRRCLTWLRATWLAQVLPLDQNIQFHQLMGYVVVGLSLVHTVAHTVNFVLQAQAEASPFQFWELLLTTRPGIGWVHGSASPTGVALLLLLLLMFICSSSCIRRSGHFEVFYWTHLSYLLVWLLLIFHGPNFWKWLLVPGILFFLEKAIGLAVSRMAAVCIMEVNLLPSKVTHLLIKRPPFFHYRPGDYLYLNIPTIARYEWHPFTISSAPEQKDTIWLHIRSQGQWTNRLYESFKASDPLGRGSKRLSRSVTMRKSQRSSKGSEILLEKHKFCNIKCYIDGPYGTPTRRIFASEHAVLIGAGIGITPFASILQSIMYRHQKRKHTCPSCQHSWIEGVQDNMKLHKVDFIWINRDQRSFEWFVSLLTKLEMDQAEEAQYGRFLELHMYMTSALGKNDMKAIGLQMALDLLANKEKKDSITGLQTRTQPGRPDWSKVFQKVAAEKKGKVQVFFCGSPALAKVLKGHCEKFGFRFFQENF

Chain of Streptavidin (Streptomyces avidinii) (P22629 whole entry, looked up): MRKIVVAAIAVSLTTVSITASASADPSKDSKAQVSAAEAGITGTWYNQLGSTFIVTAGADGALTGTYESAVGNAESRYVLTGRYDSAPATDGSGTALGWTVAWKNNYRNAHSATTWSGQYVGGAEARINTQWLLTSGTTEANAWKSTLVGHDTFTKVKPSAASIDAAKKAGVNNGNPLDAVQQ
Chain of NADPH oxidase 2 (Homo sapiens) (P04839 whole entry, looked up): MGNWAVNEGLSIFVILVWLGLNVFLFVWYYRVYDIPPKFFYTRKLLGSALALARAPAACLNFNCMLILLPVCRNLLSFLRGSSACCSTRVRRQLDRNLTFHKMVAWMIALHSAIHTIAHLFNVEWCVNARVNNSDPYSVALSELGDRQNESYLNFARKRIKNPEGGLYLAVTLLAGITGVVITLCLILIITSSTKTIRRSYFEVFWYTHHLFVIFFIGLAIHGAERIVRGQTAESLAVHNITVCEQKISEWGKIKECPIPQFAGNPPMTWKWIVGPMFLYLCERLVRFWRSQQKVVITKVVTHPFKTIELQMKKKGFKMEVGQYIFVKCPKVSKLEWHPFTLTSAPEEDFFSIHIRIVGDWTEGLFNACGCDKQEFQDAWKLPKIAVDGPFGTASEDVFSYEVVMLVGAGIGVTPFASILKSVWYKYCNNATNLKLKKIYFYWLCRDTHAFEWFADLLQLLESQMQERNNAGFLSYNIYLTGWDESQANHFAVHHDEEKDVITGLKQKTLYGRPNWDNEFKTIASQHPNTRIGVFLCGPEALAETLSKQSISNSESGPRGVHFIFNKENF
Chain of Torsin-1A (Homo sapiens) (O14656 whole entry, looked up): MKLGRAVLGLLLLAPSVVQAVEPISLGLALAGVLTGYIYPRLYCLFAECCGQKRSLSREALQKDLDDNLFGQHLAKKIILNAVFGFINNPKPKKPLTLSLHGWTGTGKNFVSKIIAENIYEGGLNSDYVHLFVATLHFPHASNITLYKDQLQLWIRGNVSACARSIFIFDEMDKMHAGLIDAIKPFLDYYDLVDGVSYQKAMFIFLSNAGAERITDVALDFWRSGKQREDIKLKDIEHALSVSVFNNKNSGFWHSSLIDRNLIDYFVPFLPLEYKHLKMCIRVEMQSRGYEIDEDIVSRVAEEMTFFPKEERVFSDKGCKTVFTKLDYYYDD
Chain of NADPH oxidase 4 (Homo sapiens) (Q9NPH5 whole entry, looked up): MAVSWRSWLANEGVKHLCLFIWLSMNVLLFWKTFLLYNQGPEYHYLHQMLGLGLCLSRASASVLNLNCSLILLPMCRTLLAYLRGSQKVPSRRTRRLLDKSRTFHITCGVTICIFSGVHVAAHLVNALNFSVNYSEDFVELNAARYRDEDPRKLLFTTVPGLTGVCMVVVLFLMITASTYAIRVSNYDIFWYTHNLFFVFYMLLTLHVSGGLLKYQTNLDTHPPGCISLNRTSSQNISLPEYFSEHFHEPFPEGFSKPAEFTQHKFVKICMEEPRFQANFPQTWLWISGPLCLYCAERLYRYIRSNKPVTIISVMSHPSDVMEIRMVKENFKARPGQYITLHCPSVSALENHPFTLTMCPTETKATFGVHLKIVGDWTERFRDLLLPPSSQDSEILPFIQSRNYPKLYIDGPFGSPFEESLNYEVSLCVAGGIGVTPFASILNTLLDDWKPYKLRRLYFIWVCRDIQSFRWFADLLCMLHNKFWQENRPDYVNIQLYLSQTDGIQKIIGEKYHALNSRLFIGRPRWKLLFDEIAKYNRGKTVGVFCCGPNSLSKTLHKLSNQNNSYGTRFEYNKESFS

| SMILES | composite z-score [1] | z-score [2] | z-score [3] | z-score [4] | z-score [5] | composite z-score [6] | composite z-score [7] | composite z-score [8] | composite z-score [9] | composite z-score [10] | z-score [11] | composite z-score [12] | z-score [13] | z-score [14] | z-score [15] | z-score [16] | z-score [17] | z-score [18] | z-score [19] | z-score [20] |
| --- | --- | --- | --- | --- | --- | --- | --- | --- | --- | --- | --- | --- | --- | --- | --- | --- | --- | --- | --- | --- |
| C[C@]12C(=O)N(CCCCCO)[C@@H]3C(=O)N(c4ccc(Cl)cc4)CC=CC31O[C@@H]1/C=C\CCCOC(=O)C12 (stereo not given in full) | -0.937 | -0.297 (inactive) | 1.45 (inactive) | 0.203 (inactive) | -0.416 (inactive) | -1.19 | -0.179 | -2.76 | -1.63 | 0.0607 | -1.14 (inactive) | -0.0054 | -0.198 (inactive) | -0.307 (inactive) | -1.04 (inactive) | -0.183 (inactive) | -0.58 | 0.754 (inactive) | 0.055 (inactive) | 1.45 |
| COCC(=C=CC[C@@H](O)c1ccccc1OCCO)C[C@@H](O)c1ccccn1 | 0.088 | -0.202 (inactive) | 1.2 (inactive) | 1.99 (inactive) | -0.465 (inactive) | -0.0795 | 0.0737 | 0.162 | 0.679 | 1.89 | -0.197 (inactive) | 0.235 | 8.59 (active) | 0.801 (inactive) | 0.502 (inactive) | 0.577 (inactive) | -0.456 | -0.459 (inactive) | -1.04 (inactive) | -1.31 |
| [N-]=[N+]=NCc1ccccc1C[C@]1(C(=O)NCCN2CCOCC2)N=C(c2ccc(OCCCO)cc2)O[C@H]1c1ccccc1 | 0.461 | -4.59 (inactive) | -1.63 (inactive) | 1.11 (inactive) | -0.838 (inactive) | -0.0127 | 0.364 | 1.39 | 0.531 | 1.1 | 0.158 (inactive) | 0.428 | 12.7 (active) | 1.83 (inactive) | 1.14 (inactive) | 1.11 (inactive) | 0.378 | -1.77 (inactive) | -0.0953 (inactive) | -1.19 |
| O=C1NC(=O)C2C1C=CC(C(O)CCc1ccccc1)N2Nc1ccccn1 (stereo not given) | 0.149 | -0.466 (inactive) | -0.922 (inactive) | 0.433 (inactive) | -0.382 (inactive) | 0.179 | -0.0849 | 0.0825 | 0.486 | 0.0046 | 0.0468 (inactive) | 0.0844 | -0.247 (inactive) | -0.752 (inactive) | -0.548 (inactive) | -1.97 (inactive) | 1 | -1.43 (inactive) | -3.34 (inactive) | -1.52 |
| CC1CC/C=C\[C@H]2OC34C=CCN(c5ccc(Cl)cc5)C(=O)[C@H]3N(C(CO)C(C)C)C(=O)[C@]4(C)C2C(=O)O1 (stereo not given in full) | -0.293 | 0.24 (inactive) | 0.971 (inactive) | 0.199 (inactive) | -0.27 (inactive) | -1.17 | -0.128 | 1.3 | 1.45 | 0.14 | -0.397 (inactive) | 0.188 | 2.3 (inactive) | 0.798 (inactive) | 0.647 (inactive) | 0.647 (inactive) | -0.631 | 1.86 (inactive) | -0.264 (inactive) | 2.39 |
| O=C1C2C=CC(C(O)c3ccc(Br)cc3)N(Nc3ccccc3)C2C(=O)N1c1ccccc1 (stereo not given) | -0.0007 | 0.198 (inactive) | -0.95 (inactive) | 0.24 (inactive) | 0.35 (inactive) | 1.47 | 0.147 | -0.0004 | -0.0172 | -0.146 | -1.78 (inactive) | 0.305 | 8.27 (active) | 1.8 (inactive) | 0.244 (inactive) | 1.25 (inactive) | -0.554 | -1.82 (inactive) | -4.09 (inactive) | -2.39 |
| CC1C=C(CCCO)C=C(C(=O)OCCS(C)(=O)=O)C(C(=O)OCCS(C)(=O)=O)=CN1Cc1cccc(OC(F)(F)F)c1 (stereo not given) | 0.0382 | -0.911 (inactive) | -0.846 (inactive) | -0.364 (inactive) | 0.56 (inactive) | 1.28 | 0.288 | 0.887 | 0.893 | -0.0368 | -0.311 (inactive) | 0.304 | 1.81 (inactive) | 0.45 (inactive) | 0.714 (inactive) | 0.283 (inactive) | 0.402 | -1.97 (inactive) | -0.729 (inactive) | -1.67 |
| Cc1cc(C)c(C(O)C2C=CC3C(=O)N(c4ccccc4)C(=O)C3N2Nc2ccc([N+](=O)[O-])cc2)c(C)c1 (stereo not given) | 0.243 | -1.1 (inactive) | -2.08 (inactive) | -0.0696 (inactive) | 0.691 (inactive) | 1.72 | 0.548 | 0.567 | 1.2 | 0.697 | -0.613 (inactive) | 0.703 | 6.15 (inactive) | 1.76 (inactive) | 0.252 (inactive) | 1.13 (inactive) | -0.62 | -0.305 (inactive) | -0.661 (inactive) | -1.63 |
| CCOC(=O)C[C@H]1[C@H](OC(=O)c2ccc(C(=O)c3ccccc3)cc2)[C@@H](NC(=O)C2CCCCC2)c2cc(OCCCO)ccc2N1C(=O)Cc1ccc(OC)cc1 | 0.354 | -0.281 (inactive) | 0.193 (inactive) | 1.24 (inactive) | -0.0721 (inactive) | 0.519 | 0.0497 | 0.192 | 1.24 | 0.761 | 0.522 (inactive) | 0.271 | 2.32 (inactive) | 0.744 (inactive) | 0.0357 (inactive) | -0.206 (inactive) | 0.0093 | -1.38 (inactive) | 0.626 (inactive) | 1.74 |
